In PubChem BioAssay (EPA / NIEHS):
Several values for one entry are separate records, joined by “and”; a condition that tells them apart may be missing. Equal entries are not always repeated. Some compounds were tested as several samples or in several runs, with calls that do not always agree. Activity calls are given as the source filed them. How the source made its calls: active means hit-call score of the fitted dose curve at least 0.9, where 1 is the maximum; inactive means score below 0.9.

Tests used:
[1] = read-out: Tissue plasminogen activator (tPA), PLAT (gene 5327); assay: BSK_BE3C_tPA: BioMAP Diversity Plus: BE3C Assay for Tissue plasminogen activator (tPA) Biomarker Activity (AID 2283041); conditions: primary human bronchial epithelial cells; actives raise or lower the signal
Method in brief: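 Human primary bronchial epithelial cells were dosed with chemical and tPA biomarker levels measured by ELISA 24 hours later. Activity was fitted bidirectionally against DMSO as negative control and baseline.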

[2] = read-out: Interleukin-8 (IL8), CXCL8 (gene 3576); assay: BSK_CASM3C_IL8: BioMAP Diversity Plus: CASM3C Assay for Interleukin-8 (IL8) Biomarker Activity (AID 2283042); conditions: primary human coronary artery smooth muscle cells; actives raise or lower the signal;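 further: IL-8 protein level quantified by ELISA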
[3] = read-out: Human Leukocyte Antigen - DR isotype (HLADR), HLA-DRA (gene 3122); assay: BSK_CASM3C_HLADR: BioMAP Diversity Plus: CASM3C Assay for Human Leukocyte Antigen - DR isotype (HLADR) Biomarker Activity (AID 2283043); conditions: primary human coronary artery smooth muscle cells; actives raise or lower the signal;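 further: cell-surface HLA-DR protein level quantified by ELISA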
[4] = read-out: Macrophage colony-stimulating factor (MCSF), CSF1 (gene 1435); assay: BSK_CASM3C_MCSF: BioMAP Diversity Plus: CASM3C Assay for Macrophage colony-stimulating factor (MCSF) Biomarker Activity (AID 2283044); conditions: primary human coronary artery smooth muscle cells; actives raise or lower the signal;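 further: M-CSF protein amount quantified by ELISA after 24 h exposure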
[5] = read-out: Low-density lipoprotein receptor (LDLR), LDLR (gene 3949); assay: BSK_CASM3C_LDLR: BioMAP Diversity Plus: CASM3C Assay for Low-density lipoprotein receptor (LDLR) Biomarker Activity (AID 2283045); conditions: primary human coronary artery smooth muscle cells; actives raise or lower the signal;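 further: LDLR protein level on the cell surface quantified by ELISA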
[6] = read-out: Monocyte Chemoattractant Protein-1 (MCP1), CCL2 (gene 6347); assay: BSK_CASM3C_MCP1: BioMAP Diversity Plus: CASM3C Assay for Monocyte Chemoattractant Protein-1 (MCP1) Biomarker Activity (AID 2283046); conditions: primary human coronary artery smooth muscle cells; actives raise or lower the signal;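 further: MCP-1 level quantified by ELISA 24 h after dosing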
[7] = BSK_CASM3C_Proliferation: Cell Proliferation Assessment in the BioMAP Diversity Plus: CASM3C Assay (AID 2283047); conditions: primary human coronary artery smooth muscle cells;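 further: sulforhodamine B total protein stain as relative cell number at 560 nm; sub-confluent cells exposed 48 h before staining; fitted both ways against DMSO so gain or loss of cell number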
[8] = read-out: Monokine induced gamma interferon (MIG), CXCL9 (gene 4283); assay: BSK_CASM3C_MIG: BioMAP Diversity Plus: CASM3C Assay for Monokine induced gamma interferon (MIG) Biomarker Activity (AID 2283048); conditions: primary human coronary artery smooth muscle cells; actives raise or lower the signal;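 further: MIG protein level measured by ELISA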
[9] = read-out: serum amyloid A (SAA), SAA1 (gene 6288); assay: BSK_CASM3C_SAA: BioMAP Diversity Plus: CASM3C Assay for serum amyloid A (SAA) Biomarker Activity (AID 2283049); conditions: primary human coronary artery smooth muscle cells; actives raise or lower the signal;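 further: SAA protein level quantified by ELISA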
[10] = BSK_CASM3C_SRB: Viability Assessment in the BioMAP Diversity Plus: CASM3C Assay (AID 2283050); conditions: primary human coronary artery smooth muscle cells;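 further: total protein by SRB staining as cytotoxicity measure in parallel cultures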
[11] = read-out: Thrombomodulin, THBD (gene 7056); assay: BSK_CASM3C_Thrombomodulin: BioMAP Diversity Plus: CASM3C Assay for Thrombomodulin Biomarker Activity (AID 2283051); conditions: primary human coronary artery smooth muscle cells; actives raise or lower the signal;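 further: thrombomodulin protein level measured by ELISA 24 h after dosing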
[12] = read-out: Tissue Factor, F3 (gene 2152); assay: BSK_CASM3C_TissueFactor: BioMAP Diversity Plus: CASM3C Assay for Tissue Factor Biomarker Activity (AID 2283052); conditions: primary human coronary artery smooth muscle cells; actives raise or lower the signal;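 further: cell surface tissue factor protein level read by ELISA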
[13] = read-out: Interferon-gamma inducible Protein 10 (IP10), CXCL10 (gene 3627); assay: BSK_hDFCGF_IP10: BioMAP Diversity Plus: hDFCGF Assay for Interferon-gamma inducible Protein 10 (IP10) Biomarker Activity (AID 2283053); conditions: primary human foreskin fibroblasts; actives raise or lower the signal
Method in brief: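 Human foreskin fibroblast primary cells (hDFCGF system) were dosed with chemical and assayed at 24 h; IP-10 measured by ELISA. Activity fitted bidirectionally relative to DMSO negative control as baseline.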

[14] = read-out: Urokinase-type plasminogen activator receptor (uPAR), PLAUR (gene 5329); assay: BSK_CASM3C_uPAR: BioMAP Diversity Plus: CASM3C Assay for Urokinase-type plasminogen activator receptor (uPAR) Biomarker Activity (AID 2283054); conditions: primary human coronary artery smooth muscle cells; actives raise or lower the signal;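 further: cell-surface uPAR protein level quantified by ELISA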
[15] = read-out: Vascular cell adhesion molecule 1 (VCAM1), VCAM1 (gene 7412); assay: BSK_CASM3C_VCAM1: BioMAP Diversity Plus: CASM3C Assay for Vascular cell adhesion molecule 1 (VCAM1) Biomarker Activity (AID 2283055); conditions: primary human coronary artery smooth muscle cells; actives raise or lower the signal;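 further: VCAM-1 protein level quantified by ELISA on the cells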
[16] = read-out: Collagen III, COL3A1 (gene 1281); assay: BSK_hDFCGF_CollagenIII: BioMAP Diversity Plus: hDFCGF Assay for Collagen III Biomarker Activity (AID 2283056); conditions: primary human foreskin fibroblasts; actives raise or lower the signal
Method in brief: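 Response relative to DMSO, fitted in both directions, reflects ELISA-measured collagen III in human primary skin fibroblasts 24 h after compound addition.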

[17] = read-out: Epidermal growth factor receptor (EGFR), EGFR (gene 1956); assay: BSK_hDFCGF_EGFR: BioMAP Diversity Plus: hDFCGF Assay for Epidermal growth factor receptor (EGFR) Biomarker Activity (AID 2283057); conditions: primary human foreskin fibroblasts; actives raise or lower the signal
Method in brief: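 Primary human foreskin fibroblasts were exposed to compound for 24 h, after which cell-surface EGFR was quantified by ELISA. Activity was fitted bidirectionally against the DMSO negative control as baseline.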

[18] = read-out: Interleukin-8 (IL8), CXCL8 (gene 3576); assay: BSK_hDFCGF_IL8: BioMAP Diversity Plus: hDFCGF Assay for Interleukin-8 (IL8) Biomarker Activity (AID 2283058); conditions: primary human foreskin fibroblasts; actives raise or lower the signal
Method in brief: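 Fibroblast monolayers (human foreskin, hDFCGF) received test chemical for 24 h before ELISA detection of IL-8; either increases or decreases relative to DMSO count as activity.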

[19] = BSK_hDFCGF_Proliferation: Cell Proliferation Assessment in the BioMAP Diversity Plus: hDFCGF Assay (AID 2283059); conditions: primary human foreskin fibroblasts;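 further: curves fitted for both rise and fall of signal versus DMSO baseline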
Method in brief: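 This proliferation readout used SRB total-protein staining of human foreskin fibroblasts […], normalized to DMSO with bidirectional curve fitting.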

[20] = read-out: Macrophage colony-stimulating factor (MCSF), CSF1 (gene 1435); assay: BSK_hDFCGF_MCSF: BioMAP Diversity Plus: hDFCGF Assay for Macrophage colony-stimulating factor (MCSF) Biomarker Activity (AID 2283060); conditions: primary human foreskin fibroblasts; actives raise or lower the signal
Method in brief: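 fibroblasts (human foreskin, primary), 24 h post-dose; M-CSF by ELISA; bidirectional fit, DMSO = baseline.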

Measured: AC50

CCOC(=O)C=Cc1ccccc1
active: [12] 0.0239 µM
inactive: all other assays above

CC(=O)c1ccc(C)cc1
inactive: all assays above

O=C(O)C(F)(F)OC(F)(F)C(F)(F)OC(F)(F)C(F)(F)C(F)(F)C(F)(F)F
active: [1] 12.4 µM | [6] 48 µM | [13] 15.6 µM and 18.7 µM | [16] 22.3 µM and 29.2 µM | [20] 6.97 µM and 30 µM
inactive: [1] | [2] | [3] | [4] | [5] | [6] | [7] | [8] | [9] | [10] | [11] | [12] | [14] | [15] | [17] | [18] | [19]

CCn1cc(C(=O)O)c(=O)c2ccc(C)nc21
inactive: all assays above

C=C(C)C(=O)OCCC(F)(F)C(F)(F)C(F)(F)C(F)(F)C(F)(F)C(F)(F)C(F)(F)C(F)(F)F
inactive: all assays above

CC(=O)CCC=C(C)CCC=C(C)C
active: [7] 197 nM | [15] 25.4 µM | [19] 31.3 µM
inactive: all other assays above

O=S1(=O)CC(Cl)(Cl)C(Cl)(Cl)C1
active: [1] 0.964 µM | [2] 1.3 µM | [3] 0.421 µM | [4] 0.908 µM | [5] 389 nM | [6] 1.11 µM | [7] 113 nM | [8] 2.22 µM | [9] 764 nM | [10] 0.82 µM | [11] 7.52 µM | [12] 2.07 µM | [13] 961 nM | [14] 1.05 µM | [15] 0.93 µM | [16] 1.35 µM | [19] 0.016 µM | [20] 0.71 µM
inactive: [17] | [18]

O=C(O)C(F)(F)C(F)(F)C(F)(F)C(F)(F)C(F)(F)C(F)(F)C(F)(F)C(F)F
active: [16] 10.7 µM
inactive: [1] | [2] | [3] | [4] | [5] | [6] | [7] | [8] | [9] | [10] | [11] | [12] | [13] | [14] | [15] | [16] | [17] | [18] | [19] | [20]

CC(C)(C)c1cccc(O)c1
inactive: all assays above

COc1ccccc1NC(=O)CC(C)=O
inactive: all assays above

OCC(F)(OC(F)(F)C(F)(OC(F)(F)C(F)(F)C(F)(F)F)C(F)(F)F)C(F)(F)F (configuration not stated)
inactive: [1] | [2] | [3] | [4] | [5] | [6] | [7] | [8] | [9] | [10] | [11] | [12] | [14] | [15] | [17] | [18]
active: [13] 2.4 µM and 2.74 µM | [16] 2.23 µM and 1.98 µM | [17] 5.4 µM | [18] 5.05 µM | [19] 4.48 µM and 4.13 µM | [20] 2.34 µM and 1.91 µM

O=C1OC2(c3ccc(O)cc3Oc3cc(O)ccc32)c2ccccc21
active: [19] 20 µM
inactive: all other assays above

CC(=O)OC(C)(C)C1CC=C(C)CC1 (configuration not stated)
active: [1] 27.7 µM | [3] 31.5 µM | [4] 35.3 µM | [6] 32.6 µM | [7] 29600 nM | [10] 28.6 µM | [14] 31.7 µM | [15] 34.8 µM | [19] 18.5 µM
inactive: all other assays above

CCC(=O)OCC=Cc1ccccc1
inactive: all assays above

CCCCOCCOCCO
inactive: all assays above

CCCCCCCC1CCCC1=O (configuration not stated)
active: [1] 33.4 µM | [3] 35.2 µM | [4] 31.9 µM | [5] 30500 nM | [6] 34.3 µM | [7] 31200 nM | [8] 31.8 µM | [9] 36200 nM | [10] 36.6 µM | [12] 31.8 µM | [14] 29.5 µM | [15] 30.9 µM | [19] 33.3 µM
inactive: [2] | [11] | [13] | [16] | [17] | [18] | [20]

c1ccc(OCCOc2ccccc2)cc1
inactive: all assays above

C=C1CC/C=C(\C)CC[C@@H]2[C@@H]1CC2(C)C
active: [10] 33.2 µM | [13] 30100 nM | [15] 29 µM | [16] 13.5 µM | [18] 33.9 µM | [19] 6.82 µM | [20] 24.5 µM
inactive: all other assays above

CC(=O)OCC=C(C)CCC=C(C)CCC=C(C)C
active: [1] 3.97 µM | [12] 2.51 µM | [16] 4.49 µM | [19] 17.4 µM | [20] 25.9 µM
inactive: all other assays above

CC1=CC(C)C(C=O)C(C)C1 (configuration not stated) (tested in a mixture with another compound)
inactive: all assays above

CCOC(=O)CCCCCCCCC(=O)OCC
inactive: all assays above

CC/C(=C(\c1ccccc1)c1ccc(OCCN(C)C)cc1)c1ccccc1
inactive: [11] | [12] | [17]
active: [1] 7.72 µM and 14 µM | [2] 30.9 µM and 15.7 µM | [3] 28.8 µM and 9.17 µM | [4] 21 µM and 15.7 µM | [5] 31.8 µM and 34.2 µM | [6] 27.4 µM and 25.9 µM | [7] 12.7 µM and 6.94 µM | [8] 31.5 µM and 32 µM | [9] 28.1 µM and 11.7 µM | [10] 27.2 µM and 16.9 µM | [11] 4.85 µM | [12] 13.7 µM | [13] 8.93 µM and 7.96 µM | [14] 25.9 µM and 14.2 µM | [15] 29 µM and 16.1 µM | [16] 9.76 µM and 7.96 µM | [18] 9.19 µM and 7.91 µM | [19] 5.05 µM and 314 nM | [20] 7.77 µM and 7.23 µM
